# ChEMBL document CHEMBL4513216, “Probing the Open Global Health Chemical Diversity Library for Multistage-Active Starting Points for Next-Generation Antimalarials” (ACS Infect Dis, 2020)
# The whole screen tested about 69,000 compounds, of which about 8,600 (12%) showed an effect of 50% or more. Many of the other results were omitted from the sample, so strong results are more common in it than they were.
# Test system: Plasmodium berghei
# Experiment: Screen against P. berghei liver stage (PbLuc), transformed with Luciferase, at 10uM
# Format: functional, HepG2
# Details: tested at 10 uM
row,Compound,INHIBITION
1,COc1ccc(CN2CCCC(Cn3nc(C)nc3C)C2)cc1F (stereo not drawn),-15.8%
2,COc1cc(C)ccc1OCCC(=O)N1CCCC1Cn1cccn1 (stereo not drawn),52.7%
3,Cc1cccc(C(C)(C)NC(=O)CCS(C)(=O)=O)c1,51%
4,CS(=O)(=O)N1CCO[C@@H]2CN(Cc3ccc(F)cc3)C[C@@H]2C1,61.9%
5,O=C([C@H]1CCCO1)N1CCN(Cc2cccnc2)c2ncccc2C1,15.4%
6,CO[C@@H]1c2ccccc2C2(CCN(C(=O)CNS(C)(=O)=O)CC2)[C@H]1O,-6.61%
7,CCSc1ccccc1C(=O)NCCN1CCC(c2cccs2)CC1,38%
8,Cc1ccsc1CNC1CCCN(Cc2noc(C3CC3)n2)C1 (stereo not drawn),31.8%
9,Cc1nc(CN2CCCC(CCc3ccccc3C)C2)c[nH]1 (stereo not drawn),47.6%
10,CC(C)(C)c1cnc(CN2CCC(NC(=O)NC3CCCCC3)CC2)o1,60.8%
11,COCCc1noc(CN2CCCC2c2noc(C3CC3)n2)n1 (stereo not drawn),-14.1%
12,CN(C)CCn1nc(C2CCN(Cc3ccccc3)C2)c2cccnc21 (stereo not drawn),28.3%
13,O=C(NCc1cccnc1)C1CC(=O)N(CC2CC2)C1 (stereo not drawn),37%
14,CCCn1nc(C)c(CN(CCN(C)C)Cc2ccccn2)c1C,13.7%
15,Cc1cc(C)nc(CN2CCOC(c3ccc(Cl)cc3)C2)n1 (stereo not drawn),41.5%
16,CC(C)Nc1ncnc2c1CCN(C(=O)CN(C)C)CC2,36.9%
17,COc1ccccc1Oc1cncc(C2CCCN(CC(N)=O)C2)n1 (stereo not drawn),20.8%
18,O=C(NCCN1CCCC1)c1ccc2c(-c3nccs3)noc2c1,28.2%
19,Cc1cccc(-n2cnnc2CCCN2CCOCC2)c1,34.4%
20,CCN1CCN(C(=O)CCC2CCN(C(=O)CCSC)CC2)CC1,33.5%
21,CC1c2ncc(Cn3cncn3)n2CCN1C1CCOCC1 (stereo not drawn),2.01%
22,Cc1cnnn1Cc1nnn2c1CN(Cc1ccccn1)CCC2,42.6%

row,Compound,INHIBITION
1,O=C(Nc1cnn(CCN2CCOCC2)c1)c1ccccc1O,55.9%
2,CCS(=O)(=O)NC(CCSC)C(=O)Nc1ccc(F)cc1 (stereo not drawn),38%
3,CCN1CCOCC2(CCCN(C(=O)c3ccccc3F)C2)C1 (stereo not drawn),-60.3%
4,CCN1CCN(C)C(=O)C12CCN(Cc1ccsc1)CC2,-9.74%
5,Cc1nccn1CC1CCN(C(=O)Cc2ccccc2)CC1,65.9%
6,O=C(NCCCN1CCCCC1)c1ccc(-n2ccc3ccccc32)s1,84.5%
7,Cc1nn(C)c(N(C)C)c1CNCc1cccc(Cl)c1,68.1%
8,Cc1ncsc1-c1nnc(C2CCN(Cc3cccc(F)c3F)CC2)o1,54.5%
9,Cc1cc(C)c(CNC(=O)N2CCCC2c2ccc(F)cc2)c(=O)[nH]1 (stereo not drawn),34.7%
10,Cc1ccc(CNC(c2ccccc2)c2nccn2C)cc1 (stereo not drawn),33.6%
11,O=C(CCOCC(F)(F)F)N1CCCC(n2ccnc2)C1 (stereo not drawn),-63.3%
12,CCOC[C@@H]1CC[C@H]2[C@H](CCN2S(=O)(=O)c2ccc(F)cc2)O1,-17.1%
13,CC(C)COCCC(=O)Nc1ccc2oc(=O)n(CCN(C)C)c2c1,-3.08%
14,CC(CN1CCCC1=O)NC(=O)NCc1ccccc1-n1cccn1 (stereo not drawn),48.6%
15,COCCCN1CCN([C@@H]2c3ccccc3C3(CCNCC3)[C@H]2O)CC1,58.1%
16,CN1CCC(N(C)C(=O)CSc2ccc(F)c(F)c2)C1=O (stereo not drawn),-0.897%
17,CC(=O)N1CCC(NC(=O)CN2CCCc3c(F)ccc(C)c32)CC1,9.16%
18,CCS(=O)(=O)N1CCC2(CN(c3ccsc3)C(=O)CN2C)C1 (stereo not drawn),1.9%
19,COC(=O)c1ccc(CN[C@@H]2COC[C@H]2Cc2cc(C)no2)cc1,0.301%
20,Cc1ccccc1N1CC2(CCN(S(=O)(=O)c3cccs3)C2)CC1=O (stereo not drawn),35.7%
21,Cc1cc(C(=O)N2CCN(C)CC2)nn1CC(=O)NCc1ccccn1,1.95%
22,CCc1ncncc1C(=O)N1CCN(Cc2ccsc2)CC1,31.9%

row,Compound,INHIBITION
1,Cc1ncc(C(=O)N2CCCC(n3nc(C)nc3C)C2)c(C(C)C)n1 (stereo not drawn),-3.15%
2,C1CC(CN2CCOCC3(CCN(C4CCOCC4)C3)C2)CCO1 (stereo not drawn),40.9%
3,CCOCC1CCN(C(=O)c2sc(C)cc2OC(F)F)CC1,0.325%
4,CCNC(=O)C1CCN(c2cc(-c3ccccc3)nc3cc(C)nn23)C1 (stereo not drawn),56.5%
5,CCOCCn1nc(C)cc1C(=O)N1CC[C@@](O)(COC)C(C)(C)C1,16.2%
6,O=C(O)Cn1ccc(=O)c2ccc(Cl)cc21,11.1%
7,CC(=O)c1c(C)nn(CC(=O)N2CCCC2c2ccc(C(N)=O)s2)c1C (stereo not drawn),65.7%
8,COc1cc2nc(NCCN3CCNC3=O)cc(C)c2cc1OC,-13.4%
9,O=C(Cc1cccc2ccccc12)N1CCC(Nc2cccnn2)CC1,-9.76%
10,CS(=O)(=O)NCC1CCCN(C(=O)c2ccco2)C1 (stereo not drawn),-14.6%
11,CCc1ncc(C(=O)N2CCn3c(CC)nnc3C2)s1,53.9%
12,CC(C)Oc1cccc(CNC(=O)NC(C)(C(=O)O)c2ccco2)c1 (stereo not drawn),14.4%
13,CCn1ncc(CN(C)C(=O)c2cc(C(F)(F)F)n(C)n2)c1C,1.86%
14,CCN1CC(C(=O)N2CCc3cc(C(=O)N(C)C)n(C)c3C2)CCC1=O (stereo not drawn),51.7%
15,O=C(c1ccc(-c2ccccc2)[nH]c1=O)N1CCN(C2CC2)CC1,32.8%
16,O=C(Cc1ccccn1)N1CCC2(CC1)CN(c1ccccn1)CCO2,21.7%
17,c1ncn(CC2CCCCN2Cc2cn3ccsc3n2)n1 (stereo not drawn),25.45%
18,CCCc1nc(CN2CCN(CC(O)c3ccccc3)CC2)no1 (stereo not drawn),34.5%
19,CC1Oc2ccc(S(=O)(=O)NCCCn3ccnc3)cc2NC1=O (stereo not drawn),56.5%
20,CCc1n[nH]c(C2CN(C(=O)c3ccc4c(c3)CCC4)CCO2)n1 (stereo not drawn),-12.1%
21,Cc1cnn(CC2CCCN2C(=O)CCc2ccncc2)c1 (stereo not drawn),-14%
22,Cc1cccc(C(C)(C)NC(=O)CS(=O)(=O)CC(C)C)c1,64.5%

row,Compound,INHIBITION
1,Cc1nn(C)c(N(C)C)c1CNCC(O)COc1ccccc1 (stereo not drawn),-56.9%
2,Cc1cccc(CN2C[C@H]3CCC[C@@]3(COCc3csc(C)n3)C2)n1,-28.2%
3,CC(C)c1cc(N2CCC(NS(C)(=O)=O)C2)nc(C(C)C)n1 (stereo not drawn),49.6%
4,COc1ccc2c(c1)nc1n2[C@@H](CNCc2nccs2)COC1,8.52%
5,Cc1ccc(NCc2cc(C#N)ccc2F)cc1-n1nnnc1C,-3.83%
6,Cc1noc(CN2CCN(C(=O)N(C)C)CC2)n1,23.5%
7,O=C1N(Cc2cccc(F)c2F)CCCC1(O)CNCC1CCCCC1 (stereo not drawn),69.1%
8,CCCc1n[nH]c(C2CN(CCS(=O)(=O)CC)CCO2)n1 (stereo not drawn),44.1%
9,CCOC(=O)c1nc(CC(=O)Nc2ccccc2)no1,45.5%
10,CC(C)C1CCCN1CC(=O)NCc1ccc(OCC(N)=O)cc1 (stereo not drawn),12.8%
11,Cc1cccc(CC(=O)N2CCCCC2CN)c1 (stereo not drawn),8.13%
12,CCOc1ccc2[nH]c(=O)c(CN3CCC(n4cnnc4)CC3)cc2c1,43.4%
13,CC(C)c1nn(C)c(N(C)C)c1CNCc1cccnc1N(C)C,14.815%
14,COc1ccc(Cl)cc1NCC(=O)NCCNc1ncccn1,45.7%
15,O=C1NCCN1C1CCN(CCOc2ccccc2Cl)CC1,22.6%
16,Cc1noc(C)c1-c1cccc(C2CCN(S(=O)(=O)N(C)C)CC2)n1,32.4%
17,Cc1nn(-c2ncnc3[nH]cnc23)c2c1C(CC(C)C)CC(=O)N2 (stereo not drawn),-4.35%
18,CC1CCN(C(=O)NCCc2cc(F)ccc2F)C1 (stereo not drawn),-21.2%
19,CCc1noc(C(C)N2CCC(N3CCCC3)CC2)n1 (stereo not drawn),50.4%
20,C[C@@H]1CN(C(=O)C2(Cn3cccn3)CC2)C[C@@]1(O)C1CCC1,9.845%
21,CCc1ccc(C2CCCN2C(=O)Cc2ccc(NC(C)=O)cc2)o1 (stereo not drawn),65.8%
22,Cc1ccccc1CNC(=O)N1CCC(n2cncn2)CC1,4.52%

row,Compound,INHIBITION
1,Cc1ccc(N2CCO[C@H]3CN(Cc4nccs4)C[C@H]32)nn1,25.2%
2,CN(C)S(=O)(=O)N1C[C@H]2CC[C@@H](C1)N(Cc1ccc3[nH]ccc3c1)C2,31.6%
3,CN1CC(c2ccccc2)CC2(CCN(C(=O)c3ccccc3)CC2)C1 (stereo not drawn),49.4%
4,OC(CN1CCCCCCC1)c1ccc(OC(F)(F)F)cc1 (stereo not drawn),19.2%
5,CN(Cc1ccc(F)c(F)c1)C(=O)CCc1nc(-c2nnc[nH]2)no1,55.4%
6,Oc1cc(C2CCCCN2Cc2cccs2)nc(-c2ccccn2)n1 (stereo not drawn),86.3%
7,CC(OCC1CC1)C(=O)NCc1ccc(Cn2ccnc2)cc1 (stereo not drawn),30.1%
8,O=S(=O)(NC1CCC12CCN(CC1CC1)CC2)c1ccccc1 (stereo not drawn),26%
9,Cc1c(C(=O)N2CCC3(CCCNC3=O)C2)sc2nc[nH]c(=O)c12 (stereo not drawn),12.9%
10,O=c1c(S(=O)(=O)N2CCCC2)cccn1Cc1ccc(F)cc1Cl,24.2%
11,Clc1cccc(C(CNCc2ccccn2)N2CCOCC2)c1 (stereo not drawn),53.9%
12,O=C(CCN1CCOCC1)Nc1cccc(CNCc2ccsc2)c1,-1.79%
13,O=C(NCCNc1cc(N2CCCC2)ncn1)c1cnccn1,19.2%
14,COc1ccc(C2OC(COc3ccc(C)cc3)=NN2C(C)=O)cc1 (stereo not drawn),-13.6%
15,COCCn1c2c(ccc1=O)CCN(C(=O)NC1CC1)CC2,-3.26%
16,CC(=O)N1[C@H](Cn2cncn2)C[C@@H]2CN(CC3CC3)CC[C@@H]21,-1.83%
17,N#Cc1nc(COc2ccc3c(c2)OCO3)oc1N1CCCC1,45.2%
18,Clc1ccccc1CN1CCc2nc(C3CCNCC3)ncc2C1,23.2%
19,COC1CN(CCO)S(=O)(=O)c2ccccc21 (stereo not drawn),35.1%
20,Cn1ccc(C(=O)NCc2ccc(Cn3ccnc3)cc2)cc1=O,-7.17%
